# Results published in article PMC5540273 (PLoS ONE, 2017).
# Tested on: CSNK2A1
# Details: concentration: 1 μM, replicates: in singlicate; n = 1
# 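Also: KINOMEscan kinase panel screen.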
row,SMILES,%Inh [%]
1,COc1ccc(-c2cc3c(C)nc(N)nc3n([C@H]3CC[C@H](OCCO)CC3)c2=O)cn1,0
2,Cn1c(=O)c(F)c(Nc2ccc(I)cc2F)c2c(=O)n(OC[C@H](O)CO)cnc21,0
3,Nc1n[nH]c2ncc(-c3ccccc3)cc12 [SB-517081],0
4,CCC(=O)c1c(-c2ccccc2)c2cc(Cl)ccc2c(=O)n1Cc1cc(S(C)(=O)=O)n(CC(N)=O)n1,0
5,Nc1ncnc2c1ncn2-c1ccc(Cl)cc1 [AH2635],0
6,Cc1nnc(-c2ccc3ncn(-c4ccc(S(C)=O)cc4)c3c2)o1 (stereo not drawn),22
7,COc1cc2ncn(-c3cc(OCc4ccc(S(C)(=O)=O)cc4)c(C(N)=O)s3)c2cc1OC [GW869979],19
8,CCC(=O)c1c(-c2ccccc2)c2cc(Cl)ccc2c(=O)n1Cc1ccc(C(=O)O)cc1,0

# Tested on: CSNK2A2
# Details: concentration: 1 μM, replicates: in singlicate; n = 1
row,SMILES,%Inh [%]
1,CCc1nc(-c2cccc(C)c2)c(-c2ccncc2)s1,0
2,COc1cc(OC)cc(-c2cc3cnc(N)nc3nc2NC(=O)NC(C)(C)C)c1,0
3,Nc1ncnc2c1ncn2-c1cccc(F)c1 [SKF-97560],0
4,COc1cc2ncn(-c3cc(OCc4ccncc4)c(C(N)=O)s3)c2cc1OC [GSK336313],29
5,Fc1cccc(CSc2nnc(-c3ccc4c(c3)CCO4)o2)c1,33
6,CCC(=O)c1c(-c2ccccc2)c2cc(Cl)ccc2c(=O)n1Cc1cc(S(C)(=O)=O)n(CCC(C)(C)O)n1,22
7,CCn1c(-c2ccoc2)nc2cnccc21 [SB-733887],13
8,CCc1ccc(-c2ccc3c(c2)-c2nn(C)cc2S(=O)(=O)N3C)cc1,0
9,COc1ccc(-c2coc3ccc(-c4nnc(SCc5cccc(C#N)c5)o4)cc23)cc1,28
10,COC(=O)c1c(-c2ccccc2)c2cc(C)ccc2c(=O)n1Cc1ccccc1,0
11,Cl.NS(=O)(=O)c1cccc(Nc2cc(-c3ccc(F)cc3)n[nH]2)c1 [GW824645],20
12,COC(=O)c1c(-c2ccccc2)c2cc(Br)ccc2c(=O)n1Cc1ccc(NC(=O)CCC(=O)O)cc1,19
13,COc1ccc(CNC(=O)NC2CCN(c3ccnc(Nc4ccc(F)cc4)n3)C2)cc1 (stereo not drawn) [GSK1379706],12
14,CCS(=O)(=O)c1ccc(OC)c(Nc2ncc(-c3ccc(F)cc3)o2)c1.Cl [GW591947],17
15,Cc1nn2c(=O)cc(N3CCOCC3)nc2n1Cc1cccc(Cl)c1Cl [GSK2342769],5
16,CCS(=O)c1ccc(-c2coc3ccc(-c4nnc(C)o4)cc23)cc1 (stereo not drawn),31
17,COc1cc(Nc2nccc(N3CCC(NC(=O)C(C)c4ccc(Cl)cc4)C3)n2)cc(OC)c1OC (stereo not drawn) [GSK1379757],0
18,COc1cc2ncn(-c3cc(OCc4ccncc4Br)c(C(N)=O)s3)c2cc1OC [GW854278],18
19,Cl.c1ccc(Cn2cnc3cc(Nc4ncnc5ccccc45)ccc32)cc1 [GW272142],0

row,SMILES,%Inh [%]
1,CCC(=O)c1c(-c2ccccc2)c2cc(Cl)ccc2c(=O)n1Cc1cc(C(=O)NC2CC2)n(C)n1,3
2,Nc1nccc2scc(-c3ccc4c(c3)CCN4C(=O)Cc3ccccc3)c12 [GSK2576924],13
3,COc1ccc(-c2cc3c(C)nc(N)nc3n([C@H]3CC[C@H](O)CC3)c2=O)cn1,0
4,Nc1nc(-c2ccccc2F)c(-c2ccnc3ccccc23)s1 [GW560459],0
5,COc1cccc(C2=C(N(C)c3ccccc3)C(=O)NC2=O)c1 [SB-334865],3
6,CCn1c(-c2nonc2N)nc2ccccc21 [SB-693162/GW549034],19
7,COc1cc2nccc(Nc3ccc(OCc4ccc(NC(C)=O)cc4)cc3)c2cc1OC.Cl [GW440135],0
8,Cc1ccc(Oc2ccc(Nc3ncnc4cc[nH]c34)cc2C)cn1,13
9,O=C(Nc1n[nH]c2cc(-c3ccccc3F)ccc12)C1CC1 [SB-733371],0
10,O=C1NC(=O)C(c2ccccc2)=C1Nc1cccc(O)c1 [SB-390534],0
11,COc1ccc(-c2cc3c(C)nc(N)nc3n([C@H]3CC[C@H](OCCO)CC3)c2=O)cn1,11
12,Cn1c(=O)c(F)c(Nc2ccc(I)cc2F)c2c(=O)n(OC[C@H](O)CO)cnc21,0
13,Nc1n[nH]c2ncc(-c3ccccc3)cc12 [SB-517081],11
14,CCC(=O)c1c(-c2ccccc2)c2cc(Cl)ccc2c(=O)n1Cc1cc(S(C)(=O)=O)n(CC(N)=O)n1,4
15,Nc1ncnc2c1ncn2-c1ccc(Cl)cc1 [AH2635],1
16,Cc1nnc(-c2ccc3ncn(-c4ccc(S(C)=O)cc4)c3c2)o1 (stereo not drawn),35
17,COc1cc2ncn(-c3cc(OCc4ccc(S(C)(=O)=O)cc4)c(C(N)=O)s3)c2cc1OC [GW869979],0
18,CCC(=O)c1c(-c2ccccc2)c2cc(Cl)ccc2c(=O)n1Cc1ccc(C(=O)O)cc1,0
